PubChem BioAssay AID720518 (National Center for Advancing Translational Sciences (NCATS), 2013)
Records with an inconclusive call do not appear. Entries that show only a call come without a potency. Active and inactive are the calls of the source. Calls come from the whole dose curve.

Test: qHTS for Inhibitors of Cell Surface uPA Generation: Wild-type Protective Antigen (WT-PrAg) Counterscreen for Cherry-picked Compounds
Conditions: cells, WT protective antigen toxicity counterscreen; series mostly up to 115 µM
Potency is the fitted concentration of half-maximal effect.

Compound	Potency
CCOC(=O)C1CCCN(CC(=O)Nc2ccc(C(=O)Nc3ccccc3OC)cc2)C1 (stereo not given)	inactive
CCOc1cc(C(=S)N2CCOCC2)ccc1OC(=O)c1cccc(C)c1	inactive
CC(OC(=O)c1cccc(-n2cnnn2)c1)C(=O)Nc1ccc(F)c(F)c1F (stereo not given)	inactive
CCN(C1CCS(=O)(=O)C1)S(=O)(=O)c1ccc2ccccc2c1 (stereo not given)	inactive
O=C(Nc1ccc2c(c1)CCC2)Nc1ccc2c(c1)OCO2	inactive
Cc1noc(C)c1COc1ccc(C(=O)O)cc1	inactive
Cc1cc(-c2ccccc2)nc(N/N=C/c2ccc(N(C)C)cc2)n1	inactive
Cc1ccc(N2C(=O)c3ccccc3C2(O)c2ccccc2)cc1 (stereo not given)	inactive
Cn1cnc([N+](=O)[O-])c1Sc1ccc(Br)cc1	inactive
CCOc1cc(S(=O)(=O)NC2CC(C)(C)NC(C)(C)C2)ccc1Cl	inactive
CCCN1CCN(C(=O)CCCn2c(C)c3cnn(-c4ccccc4)c(=O)c3c2C)CC1	inactive
CC1=CC(C)(C)N2C(=O)C3(NCCc4c3[nH]c3ccccc43)c3cc(C)cc1c32 (stereo not given)	2.33 µM (active)
COc1ccccc1N1CCN(Cc2ccc(SC)cc2)CC1	inactive
CN(c1ccccc1)S(=O)(=O)c1ccc(C(=O)Nc2nnc(C3CC3)o2)cc1	inactive
CC1(C)CC(=O)C([N+](=O)[O-])=C(NCCCC(=O)O)C1	inactive
Cc1ccc(NC(=O)c2ccc(=O)[nH]n2)cc1S(=O)(=O)Nc1ccccc1Cl	inactive
CSc1nc(-c2ccccc2)nc(C(Cl)Cl)n1	inactive
Cc1ccc(NC(=S)N2CCN(Cc3ccc4c(c3)OCO4)CC2)c(C)c1	inactive
O=C(O)c1ccc(-n2nnnc2SCc2cccc(Br)c2)cc1	inactive
COc1ccccc1NC(=O)Cn1ncc2c1-c1ccccc1OC2	inactive

Compound	Potency
CCOc1ccc(NS(=O)(=O)c2coc(C(N)=O)c2)cc1	inactive
Nc1nc2ccc(Br)cc2o1	inactive
COCCNC(=O)COCc1cc(-c2ccc3c(c2)OCO3)on1	inactive
Cc1nn(C)c(C)c1S(=O)(=O)N1CCC(C(=O)NC2CCCCCC2)CC1	inactive
CN1CC[C@]23c4ccccc4N[C@H]1[C@]21CCN(C)[C@H]3Nc2ccccc21	inactive
COc1ccc(C(=O)NC(C)c2cnn(-c3ccccn3)c2C)o1 (stereo not given)	inactive
O=C(Cc1ccc(Cl)cc1)NC(=S)Nc1ccccc1O	inactive
C[C@]12CCC(O)CC1CCC1C2CC[C@]2(C)C(c3cc(C(F)(F)F)n[nH]3)CCC12 (stereo not given in full)	inactive
CCN(CC)S(=O)(=O)c1ccc(NC(=S)Nc2ccc(F)cc2)cc1	inactive
O=C(c1ccc(NC(=S)NCc2ccc(Cl)cc2)cc1)N1CCCCC1	inactive
CCCCn1c(N)c(N(CCC(C)C)C(=O)c2sc3nc4n(c(=O)c3c2C)CCC4)c(=O)[nH]c1=O	inactive
COc1ccccc1NC(=O)COc1ccc(C(=O)NCc2ccccc2)cc1OC	inactive
Fc1ccc(CNc2ccccn2)cc1	inactive
CC1(C)C([N+](=O)[O-])C(c2ccc(F)cc2)NC(c2ccc(F)cc2)C1[N+](=O)[O-] (stereo not given)	inactive
CCCNC(=O)COc1coc(CN2CCN(c3ccccc3OC)CC2)cc1=O	inactive
COc1ccc(Cl)cc1NC(=O)CSc1nc(=O)n(CCN(C)C)c2c1CCCC2	inactive
CCCCNc1c(-c2ccc(-c3cccc(Cl)c3)cc2)nc2ccccn12	inactive
O=C(NCCc1cn2ccsc2n1)c1cccs1	inactive
CCC(C)C(NC(=O)c1ccccc1)C(=O)Nc1ccc(S(=O)(=O)Nc2cc(C)nc(C)n2)cc1 (stereo not given)	inactive
O=[N+]([O-])c1cccc2c(N3CCOCC3)ccnc12	inactive
